Results on ten compounds are retold here after PubChem BioAssay (Tox21).

The structures appear in SMILES notation. Unmarked numbers belong to inactive results. Results filed as inconclusive are left out. Active and inactive are the calls of the source. Unless noted, the call rests on the fitted dose curve; in most records, active means well fitted curve in the direction sought with a large enough effect in the repeat runs; inconclusive means weak or mixed curves; inactive means no such curve, though single readings can be large; an effect the other way counts as inactive or inconclusive.

The target in test [1] is Thyrotropin-releasing hormone receptor (Homo sapiens) (UniProt P34981). The test can be described thus: qHTS assay to identify small molecule agonists of the thyrotropin-releasing hormone receptor (TRHR) signaling pathway (AID 1346891; calls by dose curve; further: series mostly up to about 58 µM). In short, it runs like this: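 TRHR-expressing HEK293 cells were plated 18 h at 37 °C/5% CO2, loaded with calcium dye 2 h at 37 °C, then given compound in DMSO; fluorescence was read kinetically for 3 min at 1 s intervals.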
Sequence of Thyrotropin-releasing hormone receptor (Homo sapiens) (P34981 whole entry, looked up): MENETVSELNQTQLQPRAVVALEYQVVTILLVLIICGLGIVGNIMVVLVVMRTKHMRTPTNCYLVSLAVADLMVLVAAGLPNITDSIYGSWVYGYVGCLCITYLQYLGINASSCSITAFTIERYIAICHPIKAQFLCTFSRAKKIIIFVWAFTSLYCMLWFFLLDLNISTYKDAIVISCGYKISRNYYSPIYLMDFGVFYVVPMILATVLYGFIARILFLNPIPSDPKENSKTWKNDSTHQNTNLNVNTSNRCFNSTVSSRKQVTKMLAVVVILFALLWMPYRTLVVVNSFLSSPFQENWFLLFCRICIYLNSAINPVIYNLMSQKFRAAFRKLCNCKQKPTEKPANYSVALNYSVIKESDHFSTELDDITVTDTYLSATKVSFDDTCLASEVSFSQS
In general terms: qHTS replaces the single test concentration by a dilution series.

Test [2] in a line: Human pregnane X receptor (PXR) small molecule agonists, qHTS cell viability counter screen (AID 1346977). Further: nearly all actives have a fitted effect of over 50% in size. In short, it runs like this: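 PXR-Luc HepG2 cells in medium with 5% charcoal-stripped FBS were pre-incubated 5hr, then exposed to compounds for 24hr at 37C. Viability was read in the same wells by CellTiter-Fluor fluorescence, reagent added after 23hr with a 1hr incubation.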

The nature of test [3]: Caspase-3/7 induction in HepG2 cells by small molecules, qHTS assay (AID 1346978). Further: nearly all actives have a fitted effect of over 15% in size. In short, it runs like this: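 Wild-type HepG2 cells (2,000/well) were settled 5 h at 37 C, 5% CO2, then exposed to compounds in DMSO for 17 h. Caspase-3/7 activity was read by luminescence 30 min after adding Caspase-Glo 3/7 reagent at room temperature.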
Test [4] can be described thus: Caspase-3/7 induction in CHO-K1 cells by small molecules, qHTS cell viability counter screen (AID 1346979). Further: nearly all actives have a fitted effect of over 35% in size. In short, it runs like this: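 Wild-type CHO-K1 cells were seeded at 1,500 per well, rested 5hr at 37 C, then exposed to compounds in DMSO. After 16hr, CellTiter-Fluor reagent was added and fluorescence read 1hr later as the viability measure.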
A short description of test [5]: Caspase-3/7 induction in HepG2 cells by small molecules, qHTS cell viability counter screen (AID 1346981). Further: series mostly up to about 92 µM; nearly all actives have a fitted effect of over 30% in size. In short, it runs like this: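 CellTiter-Fluor fluorescence measured viability in the same wells used for Caspase-Glo 3/7. HepG2 (wild type) at 2,000 cells/well were pre-incubated 5 hr, dosed, and given reagent at 16 hr, with 1 hr further at 37C.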
Test [6] deals with Nuclear receptor subfamily 1 group I member 2 (Homo sapiens) (UniProt O75469). The test can be described thus: Human pregnane X receptor (PXR) small molecule agonists, qHTS assay (AID 1346982). Further: nearly all actives have a fitted effect of over 35% in size. In short, it runs like this: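 Agonist mode: luminescence from ONE-Glo after 24 h compound exposure at 37C in HepG2 cells carrying hPXR-responsive CYP3A4 luciferase, plated in charcoal-stripped serum medium 5 h beforehand.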
Sequence of Nuclear receptor subfamily 1 group I member 2 (Homo sapiens) (O75469 whole entry, looked up): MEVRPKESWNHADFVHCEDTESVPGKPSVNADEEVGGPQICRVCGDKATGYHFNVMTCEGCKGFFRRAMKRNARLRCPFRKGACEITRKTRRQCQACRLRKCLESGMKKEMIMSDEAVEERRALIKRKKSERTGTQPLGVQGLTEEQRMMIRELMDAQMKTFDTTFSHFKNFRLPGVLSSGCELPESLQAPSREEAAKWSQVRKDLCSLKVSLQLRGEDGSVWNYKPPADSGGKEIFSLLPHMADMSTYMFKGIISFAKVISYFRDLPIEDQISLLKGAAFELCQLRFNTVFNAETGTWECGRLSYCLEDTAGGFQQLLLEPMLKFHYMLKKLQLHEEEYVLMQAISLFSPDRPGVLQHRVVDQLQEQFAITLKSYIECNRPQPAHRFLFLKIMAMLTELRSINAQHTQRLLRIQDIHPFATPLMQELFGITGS

Test [7] has as its target Cytochrome P450 2D6 (Homo sapiens) (UniProt P10635). The test can be described thus: Cytochrome P450 Family 2 Subfamily D Member 6 (CYP2D6) small molecule antagonists: luciferase reporter qHTS assay (AID 1671196). Further: nearly all actives have a fitted effect of over 50% in size. Further: potency means the concentration at half of the fitted maximal effect. In short, it runs like this:
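CYP2D6 activity was followed as luminescence from its luciferin product after a 1 h NADPH-driven reaction at room temperature. Enzyme-substrate mix and compound were pre-incubated for 10 min, and the signal was read 20 min after adding detection reagent.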

In test [8] the target is Cytochrome P450 2C19 (Homo sapiens) (UniProt P33261). The test can be described thus: Cytochrome P450 Family 2 Subfamily C Member 19 (CYP2C19) small molecule antagonists: luciferase reporter qHTS assay (AID 1671197). Further: nearly all actives have a fitted effect of over 65% in size. Further: potency means the concentration at half of the fitted maximal effect. In short, it runs like this:
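First, compounds are pinned into enzyme-substrate mix and held 10 min at room temperature. Second, NADPH regeneration solution is added and plates incubate 1 h at 37C. Third, detection reagent is added and luminescence read after 20 min.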
A general note: A reporter such as luciferase makes a cellular process visible.

Test [9] addresses Cytochrome P450 2C9 (Homo sapiens) (UniProt P11712). The test can be described thus: Cytochrome P450 Family 2 Subfamily C Member 9 (CYP2C9) small molecule antagonists: luciferase reporter qHTS assay (AID 1671198). Further: nearly all actives have a fitted effect of over 50% in size. Further: potency means the concentration at half of the fitted maximal effect. In short, it runs like this: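 CYP2C9 activity was measured with a P450-Glo proluciferin substrate. Enzyme–substrate mix was held with compound for 10 min at room temperature, then NADPH regeneration solution was added for 1 h at 37C. Luciferin product was read as luminescence.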

Test [10] can be described thus: Caspase-3/7 induction in CHO-K1 cells by small molecules, qHTS assay (AID 1346980). Further: nearly all actives have a fitted effect of over 15% in size. In short, it runs like this: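 Wild-type cells were seeded at 1,500 per well and settled 5 hr at 37 C, 5% CO2, then exposed to DMSO-dissolved compounds for 17 hr. Caspase-Glo 3/7 reagent was added, and luminescence was read after 30min at room temperature.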
Test [11] deals with Cytochrome P450 1A2 (Homo sapiens) (UniProt P05177). The test can be described thus: Cytochrome P450 Family 1 Subfamily A Member 2 (CYP1A2) small molecule antagonists: luciferase reporter qHTS assay (AID 1671199). Further: nearly all actives have a fitted effect of over 50% in size. Further: potency means the concentration at half of the fitted maximal effect. In short, it runs like this: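 Luminescence from luciferin formed by CYP1A2 from a proluciferin substrate, read 20 min after detection reagent. Compound was pre-incubated 10 min with enzyme-substrate, and reaction started with NADPH regeneration solution for 1 h at room temperature; furafylline control.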
Sequence of Cytochrome P450 1A2 (Homo sapiens) (P05177 whole entry, looked up): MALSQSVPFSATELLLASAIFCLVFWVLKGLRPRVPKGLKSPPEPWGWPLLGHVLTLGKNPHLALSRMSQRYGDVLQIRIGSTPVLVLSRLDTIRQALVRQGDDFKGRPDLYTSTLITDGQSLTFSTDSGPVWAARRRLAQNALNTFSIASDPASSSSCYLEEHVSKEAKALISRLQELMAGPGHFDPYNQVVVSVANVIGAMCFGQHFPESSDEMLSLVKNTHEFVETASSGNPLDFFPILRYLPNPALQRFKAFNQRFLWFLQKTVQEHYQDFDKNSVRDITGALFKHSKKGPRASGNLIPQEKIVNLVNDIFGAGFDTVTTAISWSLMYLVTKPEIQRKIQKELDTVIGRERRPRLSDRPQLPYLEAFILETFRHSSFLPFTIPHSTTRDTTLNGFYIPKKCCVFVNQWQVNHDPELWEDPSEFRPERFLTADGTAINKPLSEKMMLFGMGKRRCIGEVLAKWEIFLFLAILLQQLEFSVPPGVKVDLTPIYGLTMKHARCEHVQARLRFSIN

Test [12] deals with Voltage-gated inwardly rectifying potassium channel KCNH2 (Homo sapiens) (UniProt Q12809). Description: Human Ether-a-go-go-Related Gene (hERG) channel small molecule antagonists: fluorescence cell-based qHTS assay (AID 1671200). In short, it runs like this: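 U2OS cells expressing the channel were plated at 1000 cells/well, incubated overnight at 37 C, then loaded with FluxOR II thallium-sensitive dye for 1 h at room temperature in the dark, with a further 10 min at room temperature before stimulation.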
Sequence of Voltage-gated inwardly rectifying potassium channel KCNH2 (Homo sapiens) (Q12809 whole entry, looked up): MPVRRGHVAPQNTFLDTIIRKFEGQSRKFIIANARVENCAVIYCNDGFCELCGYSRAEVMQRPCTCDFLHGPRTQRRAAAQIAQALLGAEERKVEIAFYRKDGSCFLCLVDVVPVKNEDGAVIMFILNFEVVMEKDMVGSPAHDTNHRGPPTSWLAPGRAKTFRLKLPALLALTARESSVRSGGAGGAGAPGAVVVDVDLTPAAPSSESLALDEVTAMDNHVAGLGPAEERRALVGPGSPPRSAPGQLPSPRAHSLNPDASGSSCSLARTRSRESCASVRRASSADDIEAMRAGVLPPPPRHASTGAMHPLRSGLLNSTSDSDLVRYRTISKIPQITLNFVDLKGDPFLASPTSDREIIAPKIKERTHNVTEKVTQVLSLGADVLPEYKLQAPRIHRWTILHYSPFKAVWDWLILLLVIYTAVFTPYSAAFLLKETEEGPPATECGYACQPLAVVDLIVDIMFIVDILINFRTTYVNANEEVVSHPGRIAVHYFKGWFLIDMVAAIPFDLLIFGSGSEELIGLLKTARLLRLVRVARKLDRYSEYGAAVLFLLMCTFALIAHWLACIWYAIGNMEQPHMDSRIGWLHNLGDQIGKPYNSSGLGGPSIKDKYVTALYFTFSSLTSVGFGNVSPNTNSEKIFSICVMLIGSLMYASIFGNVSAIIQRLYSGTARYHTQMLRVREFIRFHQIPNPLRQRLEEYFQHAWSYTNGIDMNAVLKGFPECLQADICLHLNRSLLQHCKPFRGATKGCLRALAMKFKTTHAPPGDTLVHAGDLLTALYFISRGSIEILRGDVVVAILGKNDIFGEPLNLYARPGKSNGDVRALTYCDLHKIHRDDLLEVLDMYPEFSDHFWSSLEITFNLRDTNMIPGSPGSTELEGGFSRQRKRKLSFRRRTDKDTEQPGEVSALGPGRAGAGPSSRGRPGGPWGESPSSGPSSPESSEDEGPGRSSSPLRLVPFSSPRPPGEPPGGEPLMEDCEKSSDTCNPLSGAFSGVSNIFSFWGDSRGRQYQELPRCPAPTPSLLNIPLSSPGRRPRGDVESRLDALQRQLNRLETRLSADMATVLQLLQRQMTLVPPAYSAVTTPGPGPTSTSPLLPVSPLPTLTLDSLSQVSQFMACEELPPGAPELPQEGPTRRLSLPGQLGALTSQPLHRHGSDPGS
In general terms: Block of hERG is tested as a sign of cardiac risk.

The target in test [13] is Cytochrome P450 3A4 (Homo sapiens) (UniProt P08684). The test can be described thus: Cytochrome P450 Family 3 Subfamily A Member 4 (CYP3A4) small molecule antagonists: luciferase reporter qHTS assay (AID 1671201). In short, it runs like this:
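P450-Glo CYP3A4 system with proluciferin substrate; compounds preincubated 10 min RT with enzyme-substrate mix, then NADPH regeneration added for 1 h RT. Detection reagent 20 min, luminescence read as relative luminescence units.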

In test [14] the target is Nuclear receptor subfamily 1 group I member 2 (Homo sapiens) (UniProt O75469). Description: CYP3A4 induction through human pregnane X receptor (PXR) by small molecules, qHTS assay (AID 1346984). Further: nearly all actives have a fitted effect of over 40% in size. In short, it runs like this:
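Read-out is luminescence after One-Glo addition, following a 3 hr, 37C incubation with Luciferin-IPA CYP3A4 substrate (3uM final). Before that, compounds were on DPX-2 cells (HepG2 co-transfected with PXR element plus CYP3A4-promoter luciferase) for 24 hr at 37C.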

The target is the same in test [15]. The test can be described thus: Human pregnane X receptor (PXR) activation by small molecules, qHTS assay (AID 1346985). Further: nearly all actives have a fitted effect of over 40% in size. In short, it runs like this:
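DPX-2 cells (HepG2 co-transfected with a PXR response element and a CYP3A4-promoter luciferase construct) were seeded at 2,000 per well, rested 5 hr at 37C, then exposed to DMSO-dissolved compounds for 24 hr. Activation was read as luciferase luminescence.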

Sequence of Cytochrome P450 2C19 (Homo sapiens) (P33261 whole entry, looked up): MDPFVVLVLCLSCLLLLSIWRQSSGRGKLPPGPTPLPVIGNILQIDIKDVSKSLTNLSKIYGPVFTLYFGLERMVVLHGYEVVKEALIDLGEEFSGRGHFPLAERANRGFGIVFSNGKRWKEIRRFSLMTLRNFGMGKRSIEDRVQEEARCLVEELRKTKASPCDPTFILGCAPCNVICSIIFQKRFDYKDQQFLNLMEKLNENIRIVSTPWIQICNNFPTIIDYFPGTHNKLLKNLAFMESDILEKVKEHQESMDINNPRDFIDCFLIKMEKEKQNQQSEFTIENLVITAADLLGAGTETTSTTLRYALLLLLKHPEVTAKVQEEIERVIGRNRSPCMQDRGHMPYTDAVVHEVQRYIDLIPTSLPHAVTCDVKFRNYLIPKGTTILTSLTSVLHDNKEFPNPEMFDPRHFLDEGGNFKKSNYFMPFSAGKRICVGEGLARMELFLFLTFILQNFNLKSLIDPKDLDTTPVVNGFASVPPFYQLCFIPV
Sequence of Cytochrome P450 3A4 (Homo sapiens) (P08684 whole entry, looked up): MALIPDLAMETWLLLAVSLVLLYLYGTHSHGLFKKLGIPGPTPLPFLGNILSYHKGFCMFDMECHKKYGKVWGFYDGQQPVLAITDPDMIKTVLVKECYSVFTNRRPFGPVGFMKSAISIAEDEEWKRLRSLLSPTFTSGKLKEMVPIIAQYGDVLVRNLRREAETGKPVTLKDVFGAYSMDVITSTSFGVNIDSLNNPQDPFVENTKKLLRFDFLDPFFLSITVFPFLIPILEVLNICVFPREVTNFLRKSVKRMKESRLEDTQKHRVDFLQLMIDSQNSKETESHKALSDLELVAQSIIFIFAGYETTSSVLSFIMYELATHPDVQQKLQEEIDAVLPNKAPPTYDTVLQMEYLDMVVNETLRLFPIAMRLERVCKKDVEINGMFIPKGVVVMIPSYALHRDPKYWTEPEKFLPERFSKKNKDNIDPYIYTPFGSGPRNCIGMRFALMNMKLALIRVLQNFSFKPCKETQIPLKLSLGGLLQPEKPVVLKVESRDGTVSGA
Sequence of Cytochrome P450 2D6 (Homo sapiens) (P10635 whole entry, looked up): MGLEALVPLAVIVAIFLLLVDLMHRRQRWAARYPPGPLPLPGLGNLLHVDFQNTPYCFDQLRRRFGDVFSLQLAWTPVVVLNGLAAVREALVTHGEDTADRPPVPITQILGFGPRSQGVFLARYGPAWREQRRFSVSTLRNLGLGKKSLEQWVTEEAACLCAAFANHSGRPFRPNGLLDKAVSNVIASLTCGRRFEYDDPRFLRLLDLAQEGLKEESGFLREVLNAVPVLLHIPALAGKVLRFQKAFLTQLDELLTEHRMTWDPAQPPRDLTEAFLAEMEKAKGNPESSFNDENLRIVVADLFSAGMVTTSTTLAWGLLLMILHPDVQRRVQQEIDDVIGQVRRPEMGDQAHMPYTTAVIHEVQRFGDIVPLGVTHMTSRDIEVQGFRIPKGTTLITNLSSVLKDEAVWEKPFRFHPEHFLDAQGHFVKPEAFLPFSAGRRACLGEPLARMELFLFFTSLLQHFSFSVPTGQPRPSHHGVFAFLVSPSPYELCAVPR
Sequence of Cytochrome P450 2C9 (Homo sapiens) (P11712 whole entry, looked up): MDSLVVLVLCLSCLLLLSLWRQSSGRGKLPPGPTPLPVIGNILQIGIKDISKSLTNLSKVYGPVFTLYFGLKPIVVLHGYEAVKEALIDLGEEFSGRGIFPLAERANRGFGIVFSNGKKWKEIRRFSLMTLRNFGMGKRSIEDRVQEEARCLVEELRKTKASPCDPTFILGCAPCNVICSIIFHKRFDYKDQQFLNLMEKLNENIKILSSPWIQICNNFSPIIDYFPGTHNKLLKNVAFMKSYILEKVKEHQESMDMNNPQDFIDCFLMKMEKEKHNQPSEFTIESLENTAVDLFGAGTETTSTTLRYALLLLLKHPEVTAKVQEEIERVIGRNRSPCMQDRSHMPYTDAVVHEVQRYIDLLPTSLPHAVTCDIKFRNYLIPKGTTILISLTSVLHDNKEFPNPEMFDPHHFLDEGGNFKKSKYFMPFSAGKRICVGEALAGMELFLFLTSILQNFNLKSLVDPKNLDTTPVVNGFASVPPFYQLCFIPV

As to `CCO[Si](C)(OCC)OCC`, the outcome in [1], in [3] and in [5] was inactive. Besides, the Potency entry in [2], in test [4], in test [6], in test [7], in [8] and in test [9] was “inactive” each time.

On to `CCOC(=O)[C@H](CCc1ccccc1)N[C@@H](C)C(=O)N1CCC[C@H]1C(=O)O`, for which the call in test [1], in [3], in test [10] and in test [5] was inactive. The Potency result in test [2], in test [4], in test [8], in test [11] and in [12] was “inactive” throughout.

On to `CC(C)(O)Cc1ccccc1`, for which the outcome in [1], in test [3] and in [5] was inactive. For the same compound, the Potency result in test [2], in test [4], in test [6], in test [7], in [8] and in [9] was “inactive” throughout. The Potency entry in test [11], in test [12] and in test [13] was “inactive” each time.

As for `CC(C)CCOC(=O)CC(C)C`, the result in test [1], in [3], in test [10] and in test [5] was inactive. The Potency entry in test [2], in [4], in test [7], in test [8], in test [9] and in test [11] was “inactive” throughout. Moreover, the Potency result in [12] and in test [13] was “inactive” in each case.

As to `O=C(O)c1ccc[n+]([O-])c1`, the compound was called inactive in test [1], in test [3] and in test [5]. Besides, the Potency result in test [2], in [4], in [6], in test [14], in [15] and in test [7] was “inactive” each time. Further, the Potency entry in test [8], in test [9], in test [11], in test [12] and in test [13] was “inactive” throughout.

Take `O=C1OC(=O)c2cc([N+](=O)[O-])ccc21`: the compound was classed as inactive in [1], in test [3], in test [10] and in test [5]. Also, the Potency entry in test [2], in test [4], in [8], in [9], in test [12] and in test [13] was “inactive” each time. Moreover, the Potency in [7] was 35.5 µM (active).

In the case of `COC(=O)C1=C(C)NC(C)=C(C(=O)OCC(C)=O)C1c1ccccc1[N+](=O)[O-]` (configuration not stated), the outcome in test [1], in test [3], in test [10] and in test [5] was inactive. Further, the Potency entry in [2], in test [4], in [7] and in test [12] was “inactive” each time. Also, the figures for the Potency in test [8], in test [9] and in [11] were 5.49 µM (active), 13.8 µM (active) and 2.45 µM (active), respectively.

Consider `CC(=O)c1ccc(C)cc1`, for which the compound was classed as inactive in [1], in [3], in test [10] and in [5]. Also, the Potency entry in test [2], in test [4], in test [7], in test [9], in test [11] and in [12] was “inactive” throughout.

As to `CC(CCO)CCCC(C)(C)O` (configuration not stated), the compound was called inactive in test [1], in test [3], in test [10] and in [5]. Besides, the Potency result in test [2], in test [6], in test [7], in test [9] and in test [13] was “inactive” each time.

Turning to `CCCCC1CCCCC(=O)O1` (configuration not stated), the compound was classed as inactive in [1], in [3] and in test [5]. For the same compound, the Potency entry in test [2], in test [4], in test [6], in [7], in [9] and in test [12] was “inactive” in each case. Besides, in test [13], the Potency entry was “inactive”.
